High-throughput results (PubChem)
An excerpt weighted towards active compounds, which were near 0.81% of everything screened.
CatS block = inhibitors of human cathepsin S, biochemical, compound mixtures; P25774; inhibition, %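 (tested at 5 µM per compound within 10-compound mixtures)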; hit rate 0.06% among 62,000; recombinant cathepsin S, AMC dipeptide fluorescence, pooled mixtures; in the data active means inhibition above about 32%, passing the limit was not always enough
BAP1 inh = inhibitors of BAP1 deubiquitinase, primary screen, biochemical, Ub-AMC fluorescence, kinetic; recombinant BAP1, Ub-AMC hydrolysis fluorescence kinetic; active compounds read low; calls only at 20 µM; Ubiquitin carboxyl-terminal hydrolase BAP1 (Homo sapiens), Q92560; hit rate 0.48% among 72,000;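 active means activity remaining at or below 50% of control, provided the compound also passes the data quality filters; inactive means the rest, including low values that fail the filters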
Target sequence (Q92560 whole entry, looked up): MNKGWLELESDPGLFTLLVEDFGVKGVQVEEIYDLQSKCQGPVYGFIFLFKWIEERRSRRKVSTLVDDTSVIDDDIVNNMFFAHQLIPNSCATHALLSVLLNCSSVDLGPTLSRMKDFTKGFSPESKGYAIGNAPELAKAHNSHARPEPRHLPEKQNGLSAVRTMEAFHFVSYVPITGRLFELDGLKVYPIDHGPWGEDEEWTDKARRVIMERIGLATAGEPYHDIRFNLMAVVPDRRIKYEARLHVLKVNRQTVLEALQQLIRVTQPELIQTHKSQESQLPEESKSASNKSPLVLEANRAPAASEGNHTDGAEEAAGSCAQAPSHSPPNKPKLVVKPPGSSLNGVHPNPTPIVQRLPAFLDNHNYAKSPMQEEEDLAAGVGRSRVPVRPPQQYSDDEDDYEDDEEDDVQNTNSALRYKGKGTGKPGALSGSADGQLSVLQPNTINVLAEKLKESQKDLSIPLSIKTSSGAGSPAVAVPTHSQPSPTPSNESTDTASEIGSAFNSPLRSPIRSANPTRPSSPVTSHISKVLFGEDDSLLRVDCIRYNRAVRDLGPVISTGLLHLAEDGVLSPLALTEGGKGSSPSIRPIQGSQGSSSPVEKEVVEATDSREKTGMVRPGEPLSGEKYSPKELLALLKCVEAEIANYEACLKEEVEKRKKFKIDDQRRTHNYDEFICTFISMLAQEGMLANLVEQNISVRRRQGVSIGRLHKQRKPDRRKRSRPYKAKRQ
CatB inh = human cathepsin B inhibitors, primary screen, biochemical, fluorogenic substrate; P07858; purified cathepsin B, fluorescence; inhibition, %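 (tested at 10 µM)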; hit rate 0.1% among 63,000; AID 453, 2006; in the data active means inhibition above about 21%
CatL block = inhibitors of human cathepsin L, biochemical. inhibition, %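 (tested at 10 µM)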. hit rate 0.17% among 58,000. purified cathepsin L, fluorogenic substrate, fluorescence. AID 460, 2006; in the data active means inhibition above about 45%
E coli RNAP = E. coli RNAP inhibitors, biochemical | DNA-directed RNA polymerase subunit beta (Escherichia coli (strain K12)), P0A8V2 | E. coli RNA polymerase, fluorescence transcription assay | inhibition, %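 (tested at 10 µM)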 | hit rate 0.2% among 62,000 | AID 559, 2006; in the data active means inhibition above about 20%
CatB mix inh = cathepsin B inhibitors from pooled compounds, primary screen, biochemical, compound mixtures, AMC fluorescence. AID 488, 2006. hit rate 0.06% among 62,000. inhibition, %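 (ten-compound pools at 5 µM per compound and 50 µM total)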. Purified cathepsin B, AMC dipeptide fluorescence. P07858; in the data active means inhibition above about 22%, passing the limit was not always enough
Large screens that a line does not name were inactive.

CCOC(=O)c1ccccc1NC(=O)Cn1c(-c2nonc2N)nc2ccccc21	CatB inh 59
CCOc1ccc(NC2=NC(C(=O)NCc3ccccc3)CC(=O)N2)cc1 (stereo not drawn)	CatL block 55
CCOC(=O)C1=C(c2ccccc2)OC(N)=C(C#N)C1C(C)C (stereo not drawn)	E coli RNAP 39.7
O=c1[nH]c2ccccc2c2ccccc12	none (no result: CatS block, CatB inh, CatL block, E coli RNAP, CatB mix inh)
CCCCn1c(SCC(=O)Nc2nnc(CC)s2)nc2c1c(=O)n(C)c(=O)n2C	none
CCCCCOC(=O)C1=C(C)NC(=S)NC1c1ccccc1 (stereo not drawn)	none (no result: CatS block, CatB inh, CatL block, E coli RNAP, CatB mix inh)
O=C(Nc1ccon1)c1cc(-c2ccccc2)nc2ccccc12	E coli RNAP 21
COc1ccc2c(c1)-c1ccccc1S(=O)(=O)N2C(C)=O	E coli RNAP 29
O=S(=O)(c1ccc(Oc2ccc(S(=O)(=O)N3CCOCC3)cc2)cc1)N1CCOCC1	none
COc1ccc2c(C)nc(Nc3nc(C)cc(C)n3)nc2c1	CatL block 61
O=C(CCCNS(=O)(=O)c1cccc2nsnc12)NCc1ccccc1	none
CCN(CC)CCCNC(=O)c1cc2c(=O)n(C)c3ccccc3c2n1C	CatS block inconclusive
COc1ccc(C(=O)Nc2nc(-c3ccc(C(C)(C)C)cc3)cs2)c(OC)c1	none (no result: CatS block, CatB inh, CatL block, E coli RNAP, CatB mix inh)
Cn1cccc1Cc1nnc(SCC(=O)NCC2CCCO2)n1-c1ccc(F)cc1 (stereo not drawn)	CatL block 46
Cc1ccc(Nc2nc(N)nc(CN3CCN(C)CC3)n2)cc1	E coli RNAP 21
CC(Sc1ccc2nnc(-c3ccc(F)cc3)n2n1)C(=O)O (stereo not drawn)	CatL block 54.0
CCc1ccccc1NC1=C(Cl)C(=O)N(c2ccccc2Cl)C1=O	none (no result: CatS block, CatB inh, CatL block, E coli RNAP, CatB mix inh)
Nc1nonc1-c1nc2ccccc2n1CC(=O)NC1CCCC1	none
O=C(NCCCN1CCOCC1)NC12CC3CC(CC(C3)C1)C2	E coli RNAP 64
Cc1cc(Cl)cc2c1NC(=O)[C@]21[C@@H]2C(=O)N(Cc3ccccc3)C(=O)[C@@H]2[C@@H]2CCCN21	E coli RNAP 33
CC(C)(C)c1ccc(CNc2cc(N3CCCCC3)ccc2[N+](=O)[O-])cc1	none (no result: CatS block, CatB inh, CatL block, E coli RNAP, CatB mix inh)
COc1ccccc1-c1cc(C(F)(F)F)nc(N2CCN(c3ccccc3)CC2)n1	CatL block 105 (no result: BAP1 inh)
O=C(Nc1ccccc1)C1CC2CCCC(C1)C2=O (stereo not drawn)	none
COC(=O)Sc1nc(N2CCOCC2)c2c(c1C#N)CC(C)(C)OC2	CatB inh 46.5 (no result: CatS block, CatB mix inh)
COc1ccccc1OCC(=O)Nc1ccc(S(=O)(=O)NC(C)=O)cc1	none
CCOC(=O)N1CCC(NC(=O)C2CCCCN2S(=O)(=O)c2ccc(F)cc2)CC1 (stereo not drawn)	CatL block 104
COc1ccc(N(CC(=O)NCC2CCCO2)S(=O)(=O)c2c(C)noc2C)cc1 (stereo not drawn)	CatB inh 31.7
O=C(CCCNS(=O)(=O)c1cccc2nsnc12)NCc1ccc(F)cc1	E coli RNAP 28.3
COc1ccc(S(=O)(=O)NC(CC(=O)N2CCc3ccccc32)c2ccco2)cc1 (stereo not drawn)	CatL block 49.0
CCCCn1c(SCC(=O)Nc2nnc(C)s2)nc2c1c(=O)n(C)c(=O)n2C	E coli RNAP 31
CC1=C(C(=O)OC(C)C)C(c2ccccc2[N+](=O)[O-])C2=C(CCCC2=O)N1 (stereo not drawn)	none (no result: CatS block, CatB inh, CatL block, E coli RNAP, CatB mix inh)
CCc1ccc(-c2ccc(C(=O)Nc3cccc([N+](=O)[O-])c3)cc2)nc1	none (no result: CatS block, CatB inh, CatL block, E coli RNAP, CatB mix inh)
COc1ccc(-n2c(Cc3cccn3C)nnc2SCC(=O)NCc2ccccc2Cl)cc1	CatL block 101
COCCCNC(=O)c1cc2c(=O)n(C)c3ccccc3c2n1C	none
O=c1[nH]c2cc(Cl)c(Cl)cc2[nH]c1=O	BAP1 inh active (no result: CatS block, CatB inh, CatL block, E coli RNAP, CatB mix inh)
O=C(c1ccc(N2CCOCC2)nc1)N1CCOCC1	none
Nc1nc2ccc(Cc3ccc4nc(N)sc4c3)cc2s1	none (no result: CatS block, CatB inh, CatL block, E coli RNAP, CatB mix inh)
Cc1ccc(-n2nc3c(c2NC(=O)c2ccc(C)c([N+](=O)[O-])c2)CSC3)cc1	none (no result: CatS block, CatB inh, CatL block, E coli RNAP, CatB mix inh)
O=C(Oc1nsnc1N1CCOCC1)N1CCOCC1	E coli RNAP 31
